Pf growth 96h: P. falciparum growth inhibition at 96 hour, primary screen for plastid delayed-death inhibitors. P. falciparum luciferase reporter growth, 96 h. Potency, µM (titrated, usually from 28.7 µM), for inactives: at the highest dose activity change, negative = inhibition, usual class: inhibitors. hit rate 6.9% among 320,000. AID 504834; further: potency means the concentration at half of the fitted maximal effect
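Compounds incubated with erythrocytes infected by luciferase-expressing P. falciparum (2% hematocrit, 0.05% parasitemia final) for 96 hours, 37 C in 5% CO2. Growth inhibition scored as decreased luciferase luminescence.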
Lassa entry inh: blocks Lassa virus binding to or entry into cells; Lassa virus pseudotype entry inhibition, cell reporter; Potency, µM (top dose mostly 37.9 µM), inactives show at the top dose activity change, negative = inhibition, actives largely listed as inhibitors; hit rate 1.2% among 300,000; calls by dose curve; tested in HEK293 cells; further: potency means the concentration at half of the fitted maximal effect; nearly all actives have a fitted effect of over 50% in size
HCV inhibitor: inhibitors of hepatitis C virus infection. Potency, µM (doses to about 41.8 µM), for inactives: at the highest dose activity change, negative = inhibition, usual class: inhibitors. hit rate 3.4% among 340,000. AID 651820. Huh7.5.1 HCVcc-Cre infection, luciferase reporter, 44 h; further: potency means the concentration at half of the fitted maximal effect
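Infectious HCV cell culture screen: compound-treated cells (1,000/well, pre-plated 4 h) are infected with HCVcc-Cre at roughly 0.5 moi and grown 44 h. Infection is quantified by luciferase signal after 15 min substrate incubation at room temperature.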
HCMV antiviral: human cytomegalovirus inhibition. activity change, negative = inhibition, % at 57.5 µM. hit rate 4.5% among 410,000. AID 1259415. HFF cells, HCMV-luciferase reporter, 72 h; active compounds read low; in the data active means activity change below about -60%; inconclusive means no clear call, values can overlap the other calls; inactive means above about -39%
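Human foreskin fibroblasts infected with luciferase-reporter HCMV at MOI 1 PFU/cell, compounds at two doses. Luciferase measured 72 h post infection; normalized to buffer-only basal and Salinomycin (10uM) controls.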
MARV entry inh: Marburg virus entry inhibition. Marburg virus pseudotyped entry inhibition, cell reporter. Potency, µM (series often up to 37.8 µM), for the others: at the top dose activity change, negative = inhibition, usual class: inhibitors. hit rate 1.8% among 300,000. AID 540276; calls by dose curve; tested in HEK293 cells; further: potency means the concentration at half of the fitted maximal effect
Pf growth 48h: P. falciparum growth inhibition at 48 hours (one generation). P. falciparum luciferase growth in erythrocytes, 48 h. Potency, µM (titrated, usually from 28.7 µM), for inactives: at the highest dose activity change, negative = inhibition, usual class: inhibitors. hit rate 5.9% among 310,000. AID 504832; further: potency means the concentration at half of the fitted maximal effect
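In quantitative HTS format, infected erythrocytes bearing luciferase-reporter parasites were treated for a single generation at 37 C. Luminescence after adding detection reagent served as the growth measure.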
* = called active by the depositor; i = inactive; u = inconclusive; x = no result given; ! = a repeat was not active; [ ] = remark or other dose. An excerpt weighted towards active compounds, which were near 14% of everything screened. Unless noted, the call rests on the fitted dose curve; in most records, active means well fitted inhibition curve with a large enough effect; inconclusive means small, poorly fitted or top-dose-only effect, or another doubt; inactive means no such curve, though single readings can be large or run the other way. On the % scale 0 is the no-effect control and ±100 the full control effect.

SMILES | Pf growth 96h | Lassa entry inh | HCV inhibitor | HCMV antiviral | MARV entry inh | Pf growth 48h
O=C(NCCCn1ccnc1)c1nn2c(C(F)(F)F)cc(-c3ccc(Br)cc3)nc2c1Cl | 2.9µM* | -7% | u | 3 | u | 1.5µM*
CCCCNC(=O)[C@@](CC)(ONc1ccccc1C(F)(F)F)c1cccc2ccccc12 | u | x | 6% | -9 | x | 8.3µM*
CCOC(=O)C1CCC(CN(Cc2ccc(Cl)cc2)S(=O)(=O)c2ccc(F)c(C(=O)Nc3cccc(F)c3)c2)CC1 (stereo not drawn) | x | -5%[46.1 µM] | x | 16 | x | x
CCOc1cc(C(=O)OCC(=O)c2c[nH]c3ccccc23)ccc1OCC(=O)N1CCOCC1 | u | -4% | u | 52 | 1%[46.1 µM] | u
Nc1ccc2nc(-c3ccccc3)sc2c1 | 0% | 3.2µM* | u | -32 | u | 135%
CCn1cc(C2C3=C(CC(C)(C)CC3=O)N(c3ccccc3)C3=C2C(=O)CC(C)(C)C3)c(C)n1 | 8.3µM* | 11% | -7% | -25 | 8% | u
Oc1ccc(Br)cc1-c1cc(-c2ccccc2F)[nH]n1 | 5%[5.75 µM] | 24% | u | 130 | -11% | 9.3µM*
Cc1occc1C(=O)O/N=C(\N)c1ccc(Cl)cc1 | u | u | -4% | 0 | u | u
OC1CC2CCC(C1)N2CCCN1c2ccccc2Sc2ccc(Cl)cc21 (stereo not drawn) | x | -14%[46.1 µM] | u | -65* | u | x
Cc1ccc(-c2nc3ccccc3o2)cc1NC(=O)c1ccc2c(c1)OCO2 | x | 29% | -13% | 66 | 25% | 156%
O=C(Cn1nnc(-c2ccccc2)n1)N/N=C/c1cc([N+](=O)[O-])ccc1O | 10µM* | 3% | u | -73* | 3% | 9%
O=C(NCc1ccccc1Cl)c1cc2ccccc2o1 | x | u | x | 27 | 6%[46.1 µM] | x
COc1ccc(-c2cc(C)no2)cc1S(=O)(=O)N1CCOc2ccc(C)cc21 | 2% | 17%[46.1 µM] | 6% | 0 | -2%[46.1 µM] | u
COc1ccccc1OCCOCCOc1c(C)cc(C)cc1Br | 2.9µM* | -5% | u | -22 | -10% | -5%
CC1CN(Cc2cc(=O)n3ccsc3n2)CC(C)O1 (stereo not drawn) | 12µM* | 9% | 21% | 55 | 1%[46.1 µM] | 18%
O=C(c1ccccc1F)N1CCN(c2ccc([N+](=O)[O-])c(NCc3cccnc3)c2)CC1 | 10µM* | -11% | -5% | u | u | u
COc1cccc(-c2noc(CCCC(=O)NC3CCCC3)n2)c1 | 2.3µM* | x | u | -32 | x | -6%
CC1(C)C/C(=N\NC(=S)Nc2ccccc2F)c2cc(O)ccc2O1 | 10µM* | u | u | 20 | u | 13µM*
COc1cc(C2c3c(oc4ccccc4c3=O)C(=O)N2c2ccc(C)cn2)ccc1O (stereo not drawn) | 15µM* | u | 5% | u | 1% | 9%
COc1ccc2c(c1)CCc1c(C(=O)N3CC4(C)CC3CC(C)(C)C4)noc1-2 (stereo not drawn) | u | u | u | u | u | 15µM*
CCOC(=O)Nc1ccc(C(=O)c2ccncc2)cc1 | u | x | 25% | 19 | x | 0%
CCC(C)Nc1nc2c(c(=O)[nH]c(=O)n2C)n1CCCc1ccccc1 (stereo not drawn) | 4.1µM* | -19%[46.1 µM] | 3% | 28 | u | -8%
CCc1ccc(C(=O)c2cn(CC(=O)NC3CCCCC3)c3nc(C)ccc3c2=O)cc1 | x | 2%[46.1 µM] | x | -6 | x | x
COc1cc2c(cc1OC)-c1cc(Nc3ccccc3)nc(=O)n1CC2 | u | -26% | 26% | 91 | -2% | u
CCOc1ccc(NC(=O)c2ccc3c(=O)n4c(nc3c2)CCCCC4)cc1 | 16% | -2%[46.1 µM] | 11µM* | -63*! | -2%[46.1 µM] | u
SMILES | Pf growth 96h | Lassa entry inh | HCV inhibitor | HCMV antiviral | MARV entry inh | Pf growth 48h
O=[N+]([O-])c1ccc(-c2nc(Cl)c3c(n2)CCCC3)o1 | x | x | x | -69* | x | x
COc1nonc1NC(=O)CSc1nc2ccccc2[nH]1 | u | 28% | 12% | -64* | 13% | 84%
C[C@@H]1CN([C@H](C)CO)C(=O)c2c(c3ccccc3n2C)-c2ccccc2CO[C@H]1CN(C)Cc1ccccc1 | x | x | x | -11 | x | x
COc1cc(/C=N/NC(=O)c2cc(-c3cccs3)nc3ccccc23)ccc1O | u | x | -11% | -21 | x | u
COc1ccc(OC)c(-c2nc(C(=O)NCCCN3CCOCC3)cc3c2[nH]c2ccccc23)c1 | 2.9µM* | x | u | 65 | x | 2.3µM*
Cc1cc(N)n2nc(C)c(-c3ccccc3)c2n1 | 82% | u | u | 33 | 25% | u
CCOc1ccc(Nc2nc(N)c3ccccc3n2)cc1 | u | u | 2% | -2 | 4.5µM* | u
c1ccc(CC2CCN(Cc3ccccn3)CC2)cc1 | -11% | x | 2% | 4 | x | u
CN(C)CCOc1nc(-c2ccccc2)nc2c1oc1ccccc12 | 10µM* | u | u | -77* | u | 9.3µM*
CCOC(=O)c1c(S(=O)(=O)N2CCC(C(=O)Nc3ccc(F)cc3F)CC2)c(C)n(C)c1C | x | 0%[46.1 µM] | x | -14 | x | x
CCOc1ccc(S(=O)(=O)N(C)c2ccc(OCC(=O)Nc3nccs3)cc2)cc1 | u | 23%[46.1 µM] | u | 11 | u | 1.9µM*
COc1ccc(Nc2ncnc3ccccc23)cc1 | x | 17% | u | -25 | 6% | 132%
N#CC1=C2CCCCC2(O)NC1=O (stereo not drawn) | x | x | x | -17 | x | x
CC(=O)c1ccc(NC(=O)c2cn(-c3ccccc3)nc2-c2ccncc2)cc1 | 191% | u | 1% | 4 | u | -3%
CN(C)CCCN(C(=O)c1ccc(C(=O)c2ccccc2)cc1)c1nc2ccc(F)cc2s1 | 92% | x | -8% | -15 | x | u
O=S(=O)(CCN1CCCCC1)CCS(=O)(=O)CCN1CCCCC1 | x | 1%[46.1 µM] | 17% | -35 | 0%[46.1 µM] | x
CN(C)c1cc(Nc2ccc(O)cc2)c([N+](=O)[O-])c2nonc12 | 36% | x | 7% | u | x | 55%
COc1ccccc1CNC(=O)c1ccc(CSc2nc3ccncc3n2Cc2ccccc2C)cc1 | x | x | x | -21 | u | x
Cc1sc2nc(SCC(=O)C(C)(C)C)n(Cc3ccco3)c(=O)c2c1C | 10µM* | 8.2µM* | u | -98* | u | 3.7µM*
COc1ccc(NC(=O)Cc2ccccc2)cc1 | u | u | 9% | 26 | u | 105%
COc1cc(OC)c2c(-c3ccccc3)cc(=O)oc2c1C(CCN1CCCC(C)C1)c1ccc(N(C)C)cc1 (stereo not drawn) | u | x | -15% | u | x | u
OCC[C@@H]1C[C@H](O)[C@@H](O)[C@@]2(OCc3ccc4ccccc4c32)O1 | x | x | x | -15 | x | x

High-throughput results (PubChem)
